Shown are actives, neighbours in structure and some others; about 2.2% of the full set was active somewhere.
Giardia killer = Small Molecules that selectively kill Giardia lamblia: qHTS | Giardia lamblia trophozoite viability | activity change, % at 7.66 µM, hits read low | 340,000 compounds, 0.15% hits; in the data active = activity change below about -80%; inconclusive = between about -30% and that limit;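 also: parasites exposed to compound for two days anaerobically before the ATP read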
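Luminescence from cellular ATP indicates surviving trophozoites (100 cells/well) following 48 hrs anaerobic compound treatment at 37 deg C; signal develops 15-30 min at room temperature.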
IDH1 R132H inh = qHTS for Inhibitors of mutant isocitrate dehydrogenase 1 (IDH1): qHTS | Isocitrate dehydrogenase [NADP] cytoplasmic (Homo sapiens), O75874 | IDH1-R132H enzyme, NADPH consumption, diaphorase/resazurin fluorescence | Potency, µM (titrated, usually from 76.6 µM), hits mostly inhibitors | 390,000 compounds, 0.093% hits; also: nearly all actives have a fitted effect of over 65% in size
Target sequence (O75874 whole entry R132H, stated change not applied): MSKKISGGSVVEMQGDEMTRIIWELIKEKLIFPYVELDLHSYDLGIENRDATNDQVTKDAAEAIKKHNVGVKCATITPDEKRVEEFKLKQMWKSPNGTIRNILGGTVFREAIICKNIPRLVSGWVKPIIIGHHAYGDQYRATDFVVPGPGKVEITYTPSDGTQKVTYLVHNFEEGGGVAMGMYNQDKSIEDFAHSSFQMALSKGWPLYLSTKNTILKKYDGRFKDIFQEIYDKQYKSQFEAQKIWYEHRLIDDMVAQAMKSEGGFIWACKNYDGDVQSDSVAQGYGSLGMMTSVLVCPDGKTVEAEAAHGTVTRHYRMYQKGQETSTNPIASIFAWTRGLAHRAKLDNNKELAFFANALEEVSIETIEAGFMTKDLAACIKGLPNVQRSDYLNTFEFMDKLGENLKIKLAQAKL
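IDH1-R132H (0.5 ug/mL) preincubated 30 min with compound, then NADPH (0.016 mM) and alpha-KG (2 mM) added; 80 min at RT, pH 7.5. Remaining NADPH coupled via diaphorase/resazurin to fluorescence (540/590 nm); concentration-response curves normalized to no-enzyme control.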
IL-2 act = qHTS of IL-2 Activators. IL-2 activation reporter assay, cell-based qHTS; stimulated with anti-CD3/CD4/CD28 beads; in transgenic mouse T cells. AID 652025, 2013. activation, % (series mostly up to about 46 µM). 360,000 compounds, 0.065% hits; in the data active = activation above about 50%; inconclusive = mostly about 30% to 49%
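Unstimulated transgenic mouse T cells preincubated 60 min with compound, then stimulated with anti-CD3/anti-CD4-coated beads plus anti-CD28 for 18 h at 37 degrees C. IL-2 response read as EGFP and DsRed fluorescence by plate cytometry.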
BRCA1 expr act = qHTS Assay to Identify Small Molecule Activators of BRCA1 Expression | MCF7-BRCA1-FFLuc reporter, luminescence, 48 h; response scale: scaled: vehicle 0%, 10 µM genistein 100% | 380,000 compounds, 1.1% hits | AID 624202, 2012 | Potency, µM (highest dose often 46.1 µM), actives largely listed as activators; also: nearly all actives have a fitted effect of over 80% in size
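Using MCF7 cells harboring a BRCA1 firefly luciferase reporter, plated 2 h before compound pinning, the screen measured luminescence after 48 h incubation. Responses were normalized to DMSO and 10 microM genistein, then fitted for concentration-effect.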
TrxR1 inh = qHTS Assay for Inhibitors of Mammalian Selenoprotein Thioredoxin Reductase 1 (TrxR1): qHTS | recombinant rTrxR1, NADPH fluorescence consumption, selenite substrate | 390,000 compounds, 1% hits | Potency, µM (top dose mostly 114 µM), hits mostly inhibitors | AID 588453, 2011; also: nearly all actives have a fitted effect of over 65% in size
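Rat TrxR1 (90 nM in the dispensed reagent) was pre-reduced with 400 uM NADPH for 5 min at room temperature, then incubated with compound for 15 min. After 400 uM selenite was added, NADPH fluorescence (Ex 340/Em 450 nm) was followed for 8 min.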
TrxR1 substrate = qHTS Assay for Substrates of Mammalian Selenoprotein Thioredoxin Reductase 1 (TrxR1): qHTS | Thioredoxin reductase 1, cytoplasmic (Rattus norvegicus), O89049 | purified TrxR1 substrate turnover, NADPH consumption readout | Potency, µM (titrated, usually from 114 µM) | 390,000 compounds, 0.01% hits | AID 588456, 2011; also: nearly all actives have a fitted effect of over 50% in size
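Rat TrxR1, dispensed at 90 nM, was prereduced with 400 uM NADPH (final) for 5 min at ~22 deg C, then incubated with compound 15 min before 400 uM selenite. A first-read NADPH fluorescence drop versus no-compound background flagged substrates.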
Each line names hits and unclear results; the compound was inactive in the other large screens. Unless noted, calls follow the shape of the dose curve; as a rule, active = well fitted curve in the direction sought with a large enough effect; inconclusive = small, poorly fitted or top-dose-only effect, or another doubt; inactive = no such curve, though single readings can be large; an effect the other way counts as inactive or inconclusive.

C[N+]1(CC(=O)c2ccc(Br)cc2)CCOCC1	none (no result: Giardia killer, IDH1 R132H inh, IL-2 act, BRCA1 expr act)
c1ccc(-c2nc(N3CCN(c4ccccc4)CC3)nc(-n3ccnc3)n2)cc1	none
COc1ccc(C)cc1NC(=O)CCn1nc(C)cc1C	none (no result: Giardia killer, IL-2 act, BRCA1 expr act)
Cc1ccc(S(=O)(=O)c2nc(-c3ccco3)oc2SCC(N)=O)cc1	TrxR1 inh 79.4µM, TrxR1 substrate inconclusive
Cc1ccc(S(=O)(=O)C(CNS(=O)(=O)c2ccc(F)c(C(F)(F)F)c2)c2ccco2)cc1 (configuration not stated)	TrxR1 inh inconclusive (no result: Giardia killer, IL-2 act, BRCA1 expr act)
O=S1(=O)C=C(Sc2nc3cc(Cl)ccc3o2)c2ccccc21	TrxR1 inh 2.8µM
Cc1cc(C(=O)COC(=O)c2ccc(NC(=O)CC#N)cc2)c(C)n1C1CC1	BRCA1 expr act 4.5µM
CCn1c(C)nc2cc(C(=O)NNC(=S)Nc3ccc(F)cc3)ccc21	BRCA1 expr act 10µM
CCCCc1nn2c(=O)cc(COC(=O)c3ccc(NC(=O)C(CC)CC)cc3)nc2s1	none (no result: Giardia killer, IL-2 act, BRCA1 expr act)
COc1ccc(C)cc1Nc1n[n+](-c2ccccc2)c(-c2cc([N+](=O)[O-])cc(OC)c2O)s1	IL-2 act 180
CCCCCN1C=CC(=C2C(=O)c3ccccc3C2=O)C=C1	Giardia killer -92, BRCA1 expr act inconclusive
COc1ccc(OC)c(CCNC(=O)CSc2ccsc2[N+](=O)[O-])c1	Giardia killer inconclusive, TrxR1 inh inconclusive
O=C(CSc1oc(-c2ccco2)nc1S(=O)(=O)c1ccc(F)cc1)NCC1CCCO1 (configuration not stated)	TrxR1 inh 15.8µM
CN(CC(=O)Nc1ccc(N2CCOCC2)cc1)CC(=O)Nc1ccc(N2CCOCC2)cc1	none
CC(=O)c1ccc(NC(=O)CSCCO)cc1	none
CC1=NN(C(N)=S)C(=O)C1N=Nc1cccc(Cl)c1 (configuration not stated)	IDH1 R132H inh inconclusive, BRCA1 expr act inconclusive, TrxR1 inh inconclusive
O=C(NCc1ccc2c(c1)OCO2)Nc1ccc(F)cc1	BRCA1 expr act 10µM
CN(C)CCCNc1cc(C(C)(C)C)nc2c(-c3ccccc3)cnn12	BRCA1 expr act 5.6µM
O=C(O)C1Nc2ccc(Br)cc2C2C=CCC12 (configuration not stated)	TrxR1 inh 20µM
COc1cccc2sc3cc(NCc4ccc(C)o4)ccc3c(=O)c12	TrxR1 inh 79.4µM
CCOc1ccc(NC(=O)Nc2cc(C)ccc2F)cc1	BRCA1 expr act 2.5µM
COc1cccc(-c2ccc(SCc3ccccn3)nn2)c1	BRCA1 expr act 5µM
Cc1[nH]n(-c2ncc(-c3ccccc3)s2)c(=O)c1C(c1ccc(Br)cc1)C(C#N)C#N (configuration not stated)	IDH1 R132H inh inconclusive, TrxR1 inh 31.6µM
CCc1ccc(Sc2cc(C(=O)NCCCN3CCCC(C)C3)c3ccccc3n2)cc1 (configuration not stated)	none (no result: Giardia killer, IL-2 act)
Nc1nc(=S)c2n[nH]nc2[nH]1	none (no result: IDH1 R132H inh, IL-2 act)
Cn1c(NCc2ccccc2Cl)nc2ccccc21	BRCA1 expr act 3.5µM
CCOC(=O)c1csc(NC(=O)c2cccs2)n1	BRCA1 expr act 7.9µM
Cc1cc(NS(=O)(=O)c2ccc(NC(=S)NC(=O)c3ccccc3)cc2)no1	TrxR1 inh 45µM
C=CCn1cccc(C(=O)Nc2ccc(Cl)cc2)c1=O	BRCA1 expr act 5.6µM
CCCCCCC[n+]1ccc(C)c2ccccc21	none (no result: Giardia killer, IDH1 R132H inh, IL-2 act, BRCA1 expr act)
Cc1cc(N2CCN(C)CC2)nc2ccc(NC(=S)N3CCN(c4ccc(F)cc4)CC3)cc12	Giardia killer -85
CCCc1ccc2oc(C(=O)N(C)Cc3cnccn3)c(C)c2c1	none
Cc1ccc2c(c1)N(C(=O)N1CCC(C(=O)NCCc3ccc(Cl)cc3)CC1)CC(C)O2 (configuration not stated)	none (no result: Giardia killer, IL-2 act, BRCA1 expr act)
O=c1cccccc1NN=C1CCCCCC1	BRCA1 expr act 10µM
COc1ccc(N(CC(=O)NCc2ccco2)S(=O)(=O)c2ccc(C)cc2)cc1OC	none
COc1ccc(CC(=O)OCCc2cc3cc(OC)c(OC)cc3c(=O)o2)cc1	TrxR1 inh 18µM
O=C(Nc1nc(-c2ccc(Cl)cc2Cl)cs1)C1CCCO1 (configuration not stated)	none
COC(=O)Nc1ccc(OCc2ccccc2)cc1	BRCA1 expr act 12.6µM
COc1ccccc1N(C(=O)c1snc(C(N)=O)c1N)C(C(=O)NC1CCCC1)c1ccco1 (configuration not stated)	none
CS(=O)(=O)N1CCN(c2ccc([N+](=O)[O-])c3cccnc23)CC1	Giardia killer -82.0
Cc1ccc(SCC2=NN(c3nc(C)cc(C)n3)C(=O)C2)cc1	Giardia killer inconclusive
CC(=O)ON(C(C)=O)c1ccc(/C=C2/C=Cc3ccccc32)cc1	TrxR1 inh inconclusive (no result: Giardia killer, IDH1 R132H inh, IL-2 act, BRCA1 expr act)
CC(=O)c1cccc(NC(=O)N2CCc3ccccc3C2)c1	BRCA1 expr act 8.9µM
CCOc1ccc(-n2cc(-c3ccccc3)c3c(N4CCN(c5ccccc5OC)CC4)ncnc32)cc1	none (no result: Giardia killer, IL-2 act, BRCA1 expr act)
COc1ccc(C(=S)NCS(=O)(=O)c2ccc(C)cc2)cc1	TrxR1 inh 4µM
O=C(CCSc1ccc(Cl)cc1)N1CCOCC1	BRCA1 expr act 7.94µM
O=C(NCc1cccnc1)[C@@H]1CC=C[C@@H]2CCN(C3CCCCC3)C(=O)[C@@H]21	none (no result: Giardia killer, IDH1 R132H inh, IL-2 act, BRCA1 expr act)
CCCCCCCCCOC(=O)CNc1nc(C#N)nc(NCC(=O)OCCCCCCCCC)n1	none (no result: IDH1 R132H inh, IL-2 act)
CCOc1ccc(/C=c2\sc3nc(-c4ccco4)nn3c2=O)cc1OCC	none
COc1ccc(NC(=O)CSc2cn(CCNC(=O)c3c(F)cccc3F)c3ccccc23)cc1	none (no result: Giardia killer, IL-2 act)
Cc1ccc(OC(=O)c2ccc(S(=O)(=O)N(C)C)cc2)c(-n2nc3ccccc3n2)c1	BRCA1 expr act 13µM
CCCCN(CCCC)C(=O)CN(C)S(=O)(=O)c1ccc2c(c1)c(=O)n(C)c(=O)n2C	none (no result: Giardia killer, IL-2 act)
COc1ccc(NC(=O)C(NC(=O)C2CCC(C)CC2)C(C)C)cc1 (configuration not stated)	none (no result: Giardia killer, IL-2 act, BRCA1 expr act)
c1ccc(CNc2ncnc3nc(N4CCOCC4)[nH]c23)cc1	none (no result: IDH1 R132H inh, IL-2 act)
C/C(Cl)=C/CSc1nn2c(=O)c3ccccc3nc2s1	BRCA1 expr act inconclusive

Screening data: PubChem, National Center for Advancing Translational Sciences (NCATS)
